Out of some 190,000 compounds screened, about 1,600 (0.84%) were called active.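 Rule for the calls: active = inhibition above a set limit, derived from the sample mean plus 3 SD (cut at about 45% in these data); inconclusive = one replicate passes the limit while the other fails; inactive = the rest.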 The entries come from a sample that favours actives as a whole.
assay: APP 5'UTR translational reporter suppression – APP 5'UTR luciferase, SH-SY5Y cells, primary screen (AID 1285); details: SH-SY5Y APP 5'UTR-luciferase reporter, luminescence; at 2 µM; active compounds read high

Row | SMILES | inhibition
1 | COc1cc2c(cc1OC)CN(C(=O)c1ccc(S(=O)(=O)N3CCCCCC3)cc1)CC2 | -6.7% (inactive)
2 | Cc1ccc(/C=N/NC(=O)COc2ccccc2-c2ccccc2)cc1 | 97% (active)
3 | CC1(C)CC(=O)C(N=Nc2ccc(S(=O)(=O)N3CCCCCC3)cc2)=C(O)C1 | 9.4% (inactive)
4 | CSCC[C@H](NC(=O)NC1CCCC1)C(=O)O | 20.9% (inactive)
5 | CC(=O)N1c2ccccc2N(Cc2ccc([N+](=O)[O-])cc2)C(=O)C1(C)C | -12.9% (inactive)
6 | COc1cc2c(cc1/C=C1/NC(=O)N(c3ccccc3)C1=O)OCO2 | -15.4% (inactive)
7 | Cc1[nH]c2ccccc2c1-c1ccc(Cl)nn1 | 5.5% (inactive)
8 | O=C(CC1SC(=Nc2ccccc2F)N(CCN2CCOCC2)C1=O)Nc1ccc(F)cc1F (stereo not drawn) | -19.1% (inactive)
9 | O=C(N/N=C/c1c(Cl)[nH]c2ccccc12)c1sc2ccccc2c1Cl | -4.8% (inactive)
10 | Cc1ccc(NC(=O)OCc2cncs2)cc1 | -41.4% (inactive)
11 | CCOc1cnc(-c2c(-c3ccccc3Cl)noc2C)o1 | 16.9% (inactive)
12 | COc1cccc(CC(=O)N2CCCC(CCC(=O)N3CCN(c4ccccn4)CC3)C2)c1 (stereo not drawn) | -8.5% (inactive)
13 | COC(=O)CSc1nc(C2CC2)nc2ccccc12 | -12.5% (inactive)
14 | Cc1[nH]c2ccccc2c1/C=N\NC(=O)Cn1nnc(-c2ccccc2)n1 | -1.1% (inactive)
15 | COCCn1c(C)cc(C2=NNC(=Nc3ccc(F)cc3)SC2)c1C | -82.3% (inactive)
16 | COCCOC(=O)C1=C(C)NC(=O)CC1c1cc2c(cc1Br)OCO2 (stereo not drawn) | 3.7% (inactive)
17 | Cc1cccc(-n2c(C)cc(/C=N\NC(=O)c3cccs3)c2C)c1 | -62.9% (inactive)
18 | CN(C)c1ccc(Nc2c3c4c(cccc4n(C)c2=O)C(=O)c2ccccc2-3)cc1 | 55.2% (active)
19 | COc1ccc(C(=O)Nc2ccc(F)cc2F)cc1 | -131% (inactive)
20 | CC(C)(C)c1ccc(Oc2ccc(N)cc2)cc1 | 84.4% (active)
21 | CC(C)(C)NC(=O)NC(=O)COC(=O)CCC1CCCCC1 | 61.5% (active)
22 | CCOc1cc(C(=O)N2CCc3cc(OC)c(OC)cc3C2)ccc1OC(F)F | 94.6% (active)
23 | COc1ccc(OCC(=O)NNC(=O)c2cccc(C)c2)cc1 | -16.1% (inactive)
24 | COc1cccc(/C=N\NC(=O)C2=NNC(=O)C2C)c1O (stereo not drawn) | -73.4% (inactive)
25 | O=C(Cn1ncc(N2CCCC2)c(Br)c1=O)c1ccc(Cl)cc1 | -71.1% (inactive)

Row | SMILES | inhibition
26 | CCOC(=O)N1CCN(C(=O)CSc2ccc(Cl)cc2)CC1 | 5% (inactive)
27 | O=C(c1snnc1-c1ccccc1)N1CCOCC1 | -16.4% (inactive)
28 | CCCc1nc(SCC(=O)Nc2ccc(S(=O)(=O)N(C)C)cc2)c2ccccc2n1 | -11.7% (inactive)
29 | CCOc1ccc(Br)cc1S(=O)(=O)Nc1cccc(S(=O)(=O)N(CC)CC)c1 | -7% (inactive)
30 | Cc1nc2ccc(C(=O)O)cc2[nH]1 | 4.6% (inactive)
31 | Cc1ccc(-c2cc(=O)c3ccc(F)cc3[nH]2)cc1 | -29.4% (inactive)
32 | CN1CCN(C(=O)/C(=C\c2cccs2)NC(=O)c2cccs2)CC1 | -8.2% (inactive)
33 | COc1ccc(S(=O)(=O)N2CN(CCc3ccc(OC)c(OC)c3)c3nc4ccccc4nc32)cc1 | -3.7% (inactive)
34 | Cc1ccc(CCC(=O)Nc2ncc(Cc3cc(Cl)ccc3Cl)s2)o1 | 94.1% (active)
35 | CCC(C)(C)NC(=O)C1c2ccccc2Oc2ccccc21 | -10.4% (inactive)
36 | Nc1nonc1-c1nc2ccccc2n1CCC(=O)O | -2% (inactive)
37 | O=[N+]([O-])c1cccc(/C([O-])=C(/C(=S)Nc2ccccc2F)[n+]2ccccc2)c1 | -11.7% (inactive)
38 | Cc1ccc(CC2S/C(=C(/C#N)C(=O)N3CCOCC3)N(c3ccccc3)C2=O)cc1 (stereo not drawn) | -2.7% (inactive)
39 | CCOC(=O)c1c(NC(=O)C2CC=CCC2C(=O)O)sc(C)c1CC (stereo not drawn) | -12.9% (inactive)
40 | Cc1cc(C2=NNC(=Nc3ccc(S(=O)(=O)N4CCOCC4)cc3)SC2)c(C)n1CC1CCCO1 (stereo not drawn) | -30.6% (inactive)
41 | O=S1(=O)CCC(NC(=S)SCc2ccccc2Br)C1 (stereo not drawn) | 0.3% (inactive)
42 | COc1ccc(Nc2cc(C)nc(-n3nc(C)cc3C)n2)cc1 | 92.8% (active)
43 | COCCN(C(=S)Nc1ccccc1OC)C1CCN(C(C)C)CC1 | -3.7% (inactive)
44 | CCOC(=O)N1CCN(S(=O)(=O)c2ccc(C(=O)Nc3ccc(F)cc3F)cc2)CC1 | 92.2% (active)
45 | O=c1nc(N/N=C/c2ccco2)cn[nH]1 | 12.4% (inactive)
46 | CCOc1ccc(C2C(C(=O)NC)=C(C)Nc3nc4ccccc4n32)cc1OC (stereo not drawn) | 11.5% (inactive)
47 | O=C(CC(NC(=O)c1ccccc1)c1ccccc1)Nc1ccc(F)c(F)c1 (stereo not drawn) | 24.2% (inactive)
48 | COc1ccc(C(=O)NN(C)c2nc(-c3ccccc3)cc(C)c2S(C)(=O)=O)cc1 | -3.3% (inactive)
49 | COCc1c(C(=O)N/N=C/C2CC=CCC2)nnn1-c1nonc1N (stereo not drawn) | 6.9% (inactive)
50 | COc1ccc(C2CC(=O)Nc3cc(C)c(C)cc32)c(OC)c1OC (stereo not drawn) | -0.3% (inactive)

Row | SMILES | inhibition
51 | Cc1cccc(CSc2ccc(-c3cccs3)nn2)c1 | -24.9% (inactive)
52 | O=c1cc(-c2ccccc2)[nH]c2cc(F)ccc12 | 89.6% (active)
53 | CN(NC(=O)c1ccccc1F)c1nc(C(F)(F)F)nc2ccccc12 | 91% (active)
54 | CCN(C(=O)CN1CCN(Cc2ccccc2)CC1)c1c(N)n(Cc2ccccc2)c(=O)[nH]c1=O | -17.3% (inactive)
55 | CC(C)(C)NC(=O)NC(=O)COC(=O)C1(C)CC1(Cl)Cl (stereo not drawn) | 12.7% (inactive)
56 | CCCOC(=O)c1[nH]c2c(c1C)C(=O)CC(c1cc(OC)c(OC)c(OC)c1)C2 (stereo not drawn) | -2.1% (inactive)
57 | COc1ccc(Br)cc1/C=N/NC(=O)c1cccc(S(=O)(=O)N2CCOCC2)c1 | -16.1% (inactive)
58 | CCN(CC)CCCNC(=O)Cn1cnc2sc(C)c(S(=O)(=O)N3CCN(c4ncccn4)CC3)c2c1=O | -10.4% (inactive)
59 | Cc1cc(C(=O)OCC(=O)NCc2ccco2)c(C)n1-c1ccccc1 | 60.8% (active)
60 | CSc1nc(N(C)NC(=O)c2cccc(C)c2)c2ccccc2n1 | 96.7% (active)
61 | O=C(NNc1ccccn1)c1ccc(Cl)nc1 | 9.8% (inactive)
62 | CCCOC(=O)c1[nH]c2c(c1C)C(=O)CC(c1cccs1)C2 (stereo not drawn) | 92% (active)
63 | OCCC1CN(Cc2ccc3nsnc3c2)CCN1C1CCCCC1 (stereo not drawn) | 0.3% (inactive)
64 | CC(=O)Nc1ccc(OCC(=O)NCc2ccc(C)cc2)cc1 | -8.4% (inactive)
65 | CC(C)(O)C#Cc1ncc(C(F)(F)F)cc1Cl | -2.7% (inactive)
66 | O=C(CSc1ncn[nH]1)Nc1nsc(-c2ccccc2)n1 | -2.5% (inactive)
67 | CCn1c(Cc2ccccc2)nnc1SCC(=O)Nc1ccccc1 | -1.3% (inactive)
68 | CCOc1ccccc1C(=O)NCc1ccco1 | -2.6% (inactive)
69 | COc1ccc(NC(=O)CCNS(=O)(=O)c2ccc3c(c2)c(=O)n(C)c(=O)n3C)cc1OC | 17.6% (inactive)
70 | O=C(Nc1ccccc1Cl)c1ccc2nsnc2c1 | -80.7% (inactive)
71 | O=C(CN1CCN(S(=O)(=O)c2ccc(F)cc2)CC1)Nc1ccccc1F | -2% (inactive)
72 | OCCC1CN(Cc2ccc3nsnc3c2)CCN1C1CCCC1 (stereo not drawn) | -9.3% (inactive)
73 | C/C(=C\c1ccccc1)C1NC(=O)c2c(sc3c2CCCC3)N1 (stereo not drawn) | 14.6% (inactive)
74 | O=C(Nc1ccccc1)c1ccc2c(c1)OCO2 | 58.8% (active)
75 | Cc1c(/C=N/N2C(=O)C3C4C=CC(C4)C3C2=O)c2ccccc2n1C (stereo not drawn) | 13.8% (inactive)

Row | SMILES | inhibition
76 | CCC1(CC)NC(=O)N(CC(=O)OCC(=O)NC(=O)c2ccccc2)C1=O | 5.8% (inactive)
77 | COc1ccc(NC(=S)NCCNC(C)=O)cc1 | -0.5% (inactive)
78 | O=C(O)c1ccc(N/N=C/c2cn(-c3ccccc3)nc2-c2cccs2)cc1 | -140% (inactive)
79 | CCOC(=O)c1cnc(-n2nc(C)cc2C)nc1NNc1cc(C)nc(-c2ccccc2)n1 | 72.1% (active)
80 | Cc1ccnc(NS(=O)(=O)c2ccc(NC(=O)c3ccc(S(=O)(=O)N4CCOCC4)cc3)cc2)n1 | 5.8% (inactive)
81 | COc1cc(/C=N\NC(=O)c2nonc2N)c(OC)cc1Br | 1% (inactive)
82 | O=C(CCN1C(=O)c2ccccc2C1=O)NNC(=O)c1ccc(Cl)cc1Cl | -9.9% (inactive)
83 | CCOc1ccccc1NC(=O)CCc1ccc(C)o1 | 9.7% (inactive)
84 | CC(=O)N1CC(C)c2scc(C)[n+]2-c2ccccc21 (stereo not drawn) | -17.2% (inactive)
85 | C=CCn1c(SCC(=O)Nc2nc3ccccc3s2)nnc1-c1ccccc1O | 0.7% (inactive)
86 | Cc1ccccc1C1CC(c2cccs2)=NN1S(C)(=O)=O (stereo not drawn) | 17.8% (inactive)
87 | Cc1ccccc1NC(=S)Nc1cccc([N+](=O)[O-])c1 | 10.9% (inactive)
88 | O=C1/C(=C\c2cccnc2)CN(Cc2ccccc2)C/C1=C\c1cccnc1 | 97.1% (active)
89 | O=c1c2c(nc3cc(-c4cccc(Cl)c4)[nH]n13)CCCC2 | -158% (inactive)
90 | CC(=O)c1ccc(Oc2cc(C)nc(-n3nc(C)cc3C)n2)cc1 | 93.7% (active)
91 | CCOC(=O)c1cnc(-n2nc(C)cc2C)nc1Nc1cccc(C(C)=O)c1 | -11.9% (inactive)
92 | CC1=NN(C(=O)CCc2ccccc2O)C(O)(C(F)(F)F)C1 (stereo not drawn) | 8.6% (inactive)
93 | CCOc1ccc(-n2c(O)c(/C=N/Nc3nnc(C)c(=O)[nH]3)c3ccccc3c2=O)cc1 | -5.3% (inactive)
94 | CCOc1cccc(-n2nnnc2-c2ccc(OC)cc2)c1 | 65.8% (active)
95 | CC(=O)Nc1cccc([N+](=O)[O-])c1 | -68.1% (inactive)
96 | COc1cccc(/C=N/Nc2cc(C)nc(-c3ccccc3O)n2)c1O | 67.5% (active)
97 | Cn1nnc(NC(=O)CSc2ncn[nH]2)n1 | 53.1% (active)
98 | Cn1c(CCC(=O)Nc2ccccc2F)nnc1SCC(=O)Nc1ccccc1Cl | -2.1% (inactive)
